Assay outcomes as filed in PubChem BioAssay.
The full list was thinned out, with hits kept by preference.
TbREL1 inh – TbREL1 inhibition, primary screen; TbREL1 RNA ligation, FRET fluorescence; inhibition, % at 9.66 µM; 89,000 tested, 0.49% active;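 active = inhibition above the mean inhibition across all screened compounds plus 3 SD, cut at about 11% in these data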
TbREL1 confirm – TbREL1 inhibition, confirmation | shares compounds with TbREL1 inh | TbREL1 RNA ligation, FRET fluorescence | inhibition, % at 9.66 µM | 390 tested, 37% active | AID 1117282;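 active = mean inhibition across replicates above a set limit taken from the earlier primary screen, cut at about 11% in these data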
Numbers stand for hits; – = inactive.

SMILES	TbREL1 inh	others
COc1ccc(C(c2ccc(OC)cc2)N2CCN(C(=O)c3noc(C)c3[N+](=O)[O-])CC2)cc1	–
O=C(C1CCCN(S(=O)(=O)c2ccc(F)cc2)C1)N1CCN(Cc2ccccc2)CC1 (stereo unspecified)	–
COc1ccc(N2C(=O)c3ccccc3NC(=O)C2C(=O)NCC(C)C)cc1 (stereo unspecified)	–
O=P(c1ccccc1)(c1ccccc1)c1cnc2ccccn12	–
CC1CCC(C(C)C)C(OC(=O)Cn2c(-c3ccc(Br)cc3)[n+](C)c3ccccc32)C1 (stereo unspecified)	–
Cc1ccc2nsnc2c1NC(=O)CCl	11	TbREL1 confirm=–
C#CCOCCOCCOCCNc1nc(N2CCOCC2)nc(N2CCN(C(=O)CCCCCCCCCCNC(=O)[C@@H](CCC(=O)O)n3cc(CCCCCN)nn3)CC2)n1	–
O=c1c(-c2cccc([N+](=O)[O-])c2)[n+]([O-])c2ccccc2n1O	12	TbREL1 confirm=–
Cc1ccc(OCc2nnc(SCC(=O)Nc3ccc(S(=O)(=O)Nc4cc(C)nc(C)n4)cc3)n2Cc2ccco2)cc1	–
CC(=O)N1CCc2cc(S(=O)(=O)NCCC(=O)N(C)C3CCCCC3)ccc21	–
C=CCN(c1ccccc1)S(=O)(=O)c1cccc(C(=O)NC2CCC(O)CC2)c1 (stereo unspecified)	–
COc1ccc(C(=O)CSc2nnc(-c3ccccn3)n2-c2ccccc2)cc1	–
COc1ccc(Cl)cc1N(CC(=O)N1CCCC1)S(=O)(=O)c1ccc(C)cc1	12	TbREL1 confirm=–
COc1ccc(-c2cc(C(=O)N3CCCC3)no2)cc1	–
Cc1cccc(NC(=O)C2CCCN2S(=O)(=O)c2cccc3cccnc23)c1C (stereo unspecified)	–
COc1ccc(N2CCN(CCNS(=O)(=O)c3c(C(C)C)cc(C(C)C)cc3C(C)C)CC2)cc1	–
COC(=O)[C@]12C[C@H](CC(=O)NCc3cccc4ccccc34)C(=O)N(Cc3ccc(Cl)cc3Cl)C1=C[C@H](C1CCCC1)O[C@@H]2C	–
Cc1occc1C(=O)N/N=C/c1ccc[nH]1	–
CCC(CC)NC(=O)O[C@H]1CC[C@@]23CCCN2C(=O)CCC[C@H]3C1	–
CCCOc1ccc(N)cc1N	12	TbREL1 confirm=–
CC(C)(C)C(=O)NC1CCCCN(Cc2ccc(Cl)cc2)C1=O (stereo unspecified)	–
O=C(SCC(O)C(O)CS)c1cccs1 (stereo unspecified)	17.8	TbREL1 confirm=–
CCN(C(=O)[C@@H](C1CC1)[C@@H](O)c1ccc(Cl)cc1)c1ccccc1	–
CCOC(=O)C1CCN(C(=O)C(C)(C)NC(=O)Nc2ccc3c(c2)CCC3)CC1	–
CN(C(=O)/C=C/c1ccco1)c1ccccc1C(=O)O	–
SMILES	TbREL1 inh	others
COc1ccc(NC(=O)N(CCc2c(C)[nH]c3ccccc23)Cc2cccs2)cc1OC	–
CN(c1ccc(OCC(=O)Nc2ccc3[nH]c(=O)[nH]c3c2)cc1)S(=O)(=O)c1ccc(Cl)cc1	–
COc1cc(/C=N/NC(=O)c2cccs2)ccc1OCc1ccccc1	–
Cc1ccc(-n2c(SCC(=O)c3ccc4c(c3)OCO4)nc3ccccc3c2=O)cc1	–
N#CC1CCN(c2nc(-c3ccc(Br)cc3)cs2)CC1	–
COC(=O)[C@]12C[C@H](CC(=O)NCc3cccc4ccccc34)C(=O)N(CCC3=CCCCC3)C1=C[C@H](C1CCCC1)O[C@@H]2C	–
Cc1ccc(OCc2nnc(SCC(=O)Nc3ccccc3-c3ccccc3)n2Cc2ccco2)cc1	–
Cc1cc2nc(-c3ccco3)c(Cc3ccccc3C(F)(F)F)n2c(C)c1Br	–
Cc1c(P(=S)(c2ccccc2)c2ccccc2)[n+]2ccccc2n1C/C=C/c1ccccc1	14	TbREL1 confirm=22
CC(C)c1ccc(CNCc2ccccc2)cc1	–
C=CCN1C(=O)[C@H](CC(=O)N2CCOCC2)[C@@]2(C(=O)OCC)CCCC=C12	–
Nc1ccc(C(=O)c2cccs2)cc1	–
COc1cc(C(=O)NNC(=O)c2ccc(NC(C)=O)cc2)cc(OC)c1OC	–
O=C(O)c1cc(N2C(=O)C=CC2=O)cc(N2C(=O)C=CC2=O)c1	85	TbREL1 confirm=30
O=C(NC1CCCCC1)C(c1ccnc2ccccc12)n1c(=O)c(-c2ccccc2)nc2ccccc21 (stereo unspecified)	–
COc1ccc(N2CCN(CCNS(=O)(=O)c3ccc(F)cc3)CC2)cc1	–
CC(=O)N1CCN(C(=O)C2CCCN(C(=O)c3ccc4c(c3)NC(=O)CS4)C2)CC1 (stereo unspecified)	–
Cc1ccc(S(=O)(=O)NC[C@@H]2C[C@H](c3ccccc3)ON2S(=O)(=O)c2ccc(C)cc2)cc1	–
COc1ccc(OC)c(-c2nnc(SCC(=O)N3CCOCC3)o2)c1	–
N#C/C(=C/c1cccc(O)c1)C(=O)NCc1ccc(Cl)cc1	–
N#C/C(=C/c1ccc(O)c(O)c1)C(=O)NCc1ccc(Cl)cc1	46	TbREL1 confirm=–
Cc1ccc2nc(N(CCCN(C)C)C(=O)c3ccc4c(c3)CCCC4)sc2c1	–
COC(=O)[C@]12C[C@H](CC(=O)NCC34CC5CC(CC(C5)C3)C4)C(=O)N(Cc3cccc4ccccc34)C1=C[C@H](C(C)C)O[C@@H]2C1CC1	–
Nc1ccc2cc3ccc(N)cc3nc2c1	30.6	TbREL1 confirm=–
